This passage reports Potency and activity change, negative = inhibition results from PubChem BioAssay (NCATS).

Experiment [1] has as its system Zika virus NS2B-NS3 protease (unlinked complex). The experiment in a line: Primary screen GU Rhodamine qHTS for Zika virus inhibitors: Unlinked NS2B-NS3 protease assay (AID 1347159). Note: nearly all actives have a fitted effect of over 60% in size. In a few lines:
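Noncovalent NS2B hydrophilic domain–NS3 protease domain complex (25 nM) preincubated 15 min at room temperature with compounds (up to 114 microM) in 10 mM Tris-HCl pH 8.0, 0.01% Tween 20; 1.5 microM Rhodamine110 substrate added, fluorescence change over 15 min fitted to Hill equation.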
For orientation: Quantitative high-throughput screening tests each substance at several concentrations.

Experiment [2] has as its system Zika virus NS2B-NS3 protease (linked construct). Kind of experiment: Primary screen NINDS Rhodamine qHTS for Zika virus inhibitors (AID 1347160). Note: nearly all actives have a fitted effect of over 55% in size. The method in brief:
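Purified linked NS2B-NS3 protease (NS2B hydrophilic domain joined to NS3 protease by flexible linker), 25 nM in 10 mM Tris-HCl pH 8.0, 0.01% Tween 20. Compounds titrated, 15 min preincubation at room temperature; 1.5 microM Rhodamine110 substrate, FITC fluorescence change over 15 min.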

Results filed as inconclusive are left out. Unmarked numbers belong to inactive results. Active and inactive are the calls of the source. Calls come from the whole dose curve; as a rule, active = well fitted inhibition curve with a large enough effect; inconclusive = small, poorly fitted or top-dose-only effect; inactive = no such curve, though single readings can be large or run the other way.
% is set by controls: 0 for no effect and ±100 for the full control effect.

For the compound `CC12CCC(OC3OC(CO)C(O)C(OC4OC(CO)C(O)C(O)C4O)C3O)CC1CCC1C2CCC2(C)/C(=C3/COC(=O)C3)CCC12O` (stereo not drawn), the Potency result in experiment [1] and in experiment [2] was “inactive” throughout.

Turning to `CC(C)NCC(C(=O)N1CCN(c2ncnc3c2C(C)CC3O)CC1)c1ccc(Cl)cc1` (stereo not drawn), the Potency entry in experiment [1] and in experiment [2] was “inactive” each time.

For the compound `C=C1CC[C@@H]2[C@@](C)(CO[C@@H]3O[C@H](CO)C(O)[C@H](O)C3O)[C@H](O)CC[C@@]2(C)[C@@H]1CC/C(C)=C/CO` (stereo partly drawn), the Potency result in experiment [1] and in experiment [2] was “inactive” each time.

In the case of `CC[C@@H](N)CNc1ccnc(-c2cc(-c3cnn(C)c3)ccc2O)n1`, the Potency entry in experiment [1] and in experiment [2] was “inactive” each time.

As for `CN1CCc2nc(C(=O)N[C@@H]3C[C@@H](C(=O)N(C)C)CC[C@@H]3NC(=O)C(=O)Nc3ccc(Cl)cn3)sc2C1`, the Potency result in experiment [1] and in experiment [2] was “inactive” each time.

With `Nc1nc2c(ncn2[C@@H]2O[C@H](CO)[C@@H](O)[C@H]2O)c(=O)[nH]1`, the Potency entry in experiment [1] and in experiment [2] was “inactive” each time.

As for `COC1CC(O[C@H]2CC[C@@]3(C)C(=CC[C@]4(O)C3[C@H](OC(C)=O)[C@@H](OC(=O)c3ccccc3)[C@]3(C)[C@@H](C(C)=O)CC[C@@]34O)C2)OC(C)C1OC1CC(OC)C(OC2CC(OC)C(OC3OC(C)C(OC4OC(CO)C(O)C(O)C4O)C(OC)C3O)C(C)O2)C(C)O1` (stereo partly drawn), the activity change, negative = inhibition in experiment [1] is 25.7% [at 19.1 µM]; in experiment [2], -1.64% [at 10.7 µM].

For `CC12CCC3c4ccc(OC5OC(C(=O)O)C(O)C(O)C5O)cc4CCC3C1CCC2O` (stereo not drawn), the Potency result in experiment [1] and in experiment [2] was “inactive” each time.

As to `O=C(O)c1cn(C2CC2)c2cc(N3C[C@@H]4C[C@H]3CN4)c(F)cc2c1=O`, the Potency entry in experiment [1] and in experiment [2] was “inactive” in each case.
